What was measured:
Experiment in all cases: DAPPL (digital affinity profiling via proximity ligation, sequencing); 10 mM Tris-HCl pH 7.5, 50 mM NaCl, 1 mM DTT, 4% glycerol, room temperature, 30 min; GST-TFs on glutathione beads, 16-mer random dsDNA library, 0.1% formaldehyde crosslink after washing; high values mean tight binding
FEV = molecular target: T1, FEV (Homo sapiens, UniProt Q99581 1-238); details: protein: recombinant; tags: N-terminal GST; dsDNA, one strand shown
T1 sequence: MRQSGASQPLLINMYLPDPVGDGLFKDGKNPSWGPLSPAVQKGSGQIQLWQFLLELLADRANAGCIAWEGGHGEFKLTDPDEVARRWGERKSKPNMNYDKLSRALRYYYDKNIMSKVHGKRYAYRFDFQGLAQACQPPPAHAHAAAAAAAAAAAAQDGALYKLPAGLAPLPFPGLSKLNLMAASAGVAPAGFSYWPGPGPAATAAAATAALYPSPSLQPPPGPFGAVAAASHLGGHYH
In short: (§1)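 A tag-only sample was pooled with DNA-barcoded human transcription factors that had been expressed in yeast as GST fusions and captured on glutathione beads. The pools were incubated for 30 min at room temperature with 200 nmole of a random double-stranded 16-mer DNA library in Tris/NaCl/DTT/glycerol buffer, then washed, crosslinked with 0.1% formaldehyde, proximity-ligated (BsaI/T4 ligase, 1 h, 37 °C), PCR-amplified and sequenced on an Illumina NextSeq500. Binding signal is each hexamer's read frequency for a factor divided by its frequency for the tag-only sample.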

ETV5 = ETV5 (Homo sapiens, UniProt P41161 1-510); details: protein: recombinant; tags: N-terminal GST; dsDNA, one strand shown
ETV5, sequence (P41161 whole entry): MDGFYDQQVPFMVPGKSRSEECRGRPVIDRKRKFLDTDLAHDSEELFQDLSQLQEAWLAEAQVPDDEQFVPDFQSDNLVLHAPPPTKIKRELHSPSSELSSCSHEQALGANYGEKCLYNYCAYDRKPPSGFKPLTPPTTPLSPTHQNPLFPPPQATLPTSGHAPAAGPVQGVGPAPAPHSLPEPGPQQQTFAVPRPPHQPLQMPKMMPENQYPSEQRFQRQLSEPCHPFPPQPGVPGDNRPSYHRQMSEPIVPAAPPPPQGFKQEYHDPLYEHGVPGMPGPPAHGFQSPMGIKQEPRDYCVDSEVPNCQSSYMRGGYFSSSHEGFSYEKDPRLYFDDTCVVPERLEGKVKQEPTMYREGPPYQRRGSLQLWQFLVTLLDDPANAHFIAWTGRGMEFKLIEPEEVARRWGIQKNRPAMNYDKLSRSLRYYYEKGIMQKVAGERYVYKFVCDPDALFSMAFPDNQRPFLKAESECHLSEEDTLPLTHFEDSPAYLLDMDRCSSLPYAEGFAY
In short: as §1

HSF1 = HSF1 (Homo sapiens, UniProt Q00613 1-529); details: protein: recombinant; tags: N-terminal GST; chain copies: 3; dsDNA, one strand shown
HSF1, sequence (Q00613 whole entry): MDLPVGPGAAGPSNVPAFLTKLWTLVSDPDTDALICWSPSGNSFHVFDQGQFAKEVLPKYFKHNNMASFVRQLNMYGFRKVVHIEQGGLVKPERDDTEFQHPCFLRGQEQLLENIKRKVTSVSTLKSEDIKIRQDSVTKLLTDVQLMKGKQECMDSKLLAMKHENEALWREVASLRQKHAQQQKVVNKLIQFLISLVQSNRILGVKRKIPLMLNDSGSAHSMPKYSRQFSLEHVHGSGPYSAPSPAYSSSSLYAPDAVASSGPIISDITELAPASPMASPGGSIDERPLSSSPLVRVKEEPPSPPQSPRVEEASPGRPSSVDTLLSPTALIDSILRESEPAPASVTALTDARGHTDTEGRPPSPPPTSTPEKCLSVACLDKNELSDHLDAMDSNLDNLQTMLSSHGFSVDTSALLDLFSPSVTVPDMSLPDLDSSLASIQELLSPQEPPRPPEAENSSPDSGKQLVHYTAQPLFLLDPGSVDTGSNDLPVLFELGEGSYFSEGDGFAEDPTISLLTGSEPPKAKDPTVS
In short: as §1

SPIC = molecular target: T2, SPIC (Homo sapiens, UniProt Q8N5J4 1-248); details: protein: recombinant; tags: N-terminal GST; dsDNA, one strand shown
T2 sequence: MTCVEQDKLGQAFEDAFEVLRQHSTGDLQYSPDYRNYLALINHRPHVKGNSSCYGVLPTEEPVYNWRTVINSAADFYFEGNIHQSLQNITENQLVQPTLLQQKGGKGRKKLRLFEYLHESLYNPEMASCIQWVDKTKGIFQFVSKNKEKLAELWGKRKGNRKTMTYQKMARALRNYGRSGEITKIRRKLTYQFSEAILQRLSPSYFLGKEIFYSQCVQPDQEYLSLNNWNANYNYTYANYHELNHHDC
In short: as §1

ELF4 = ELF4 (Homo sapiens, UniProt Q99607 1-663); details: protein: recombinant; tags: N-terminal GST; dsDNA, one strand shown
ELF4, sequence (Q99607 whole entry): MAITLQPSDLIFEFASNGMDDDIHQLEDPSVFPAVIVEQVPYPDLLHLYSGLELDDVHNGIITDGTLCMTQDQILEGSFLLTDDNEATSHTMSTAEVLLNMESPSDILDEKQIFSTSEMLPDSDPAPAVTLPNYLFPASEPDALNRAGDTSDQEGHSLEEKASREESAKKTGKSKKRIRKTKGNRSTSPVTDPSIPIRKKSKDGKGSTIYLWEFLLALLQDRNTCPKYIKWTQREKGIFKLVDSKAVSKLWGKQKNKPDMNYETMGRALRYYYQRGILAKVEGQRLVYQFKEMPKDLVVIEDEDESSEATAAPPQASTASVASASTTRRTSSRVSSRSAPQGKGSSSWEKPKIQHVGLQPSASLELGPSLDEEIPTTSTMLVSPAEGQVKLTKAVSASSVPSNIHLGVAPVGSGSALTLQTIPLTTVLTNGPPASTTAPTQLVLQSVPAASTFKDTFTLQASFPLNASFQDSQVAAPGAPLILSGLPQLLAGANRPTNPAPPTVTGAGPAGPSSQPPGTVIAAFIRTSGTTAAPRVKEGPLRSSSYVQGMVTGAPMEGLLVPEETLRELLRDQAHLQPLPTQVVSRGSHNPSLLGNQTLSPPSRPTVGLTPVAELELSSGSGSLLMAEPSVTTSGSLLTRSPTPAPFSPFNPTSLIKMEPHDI
In short: as §1

ELK4 = molecular target: T3, ELK4 (Homo sapiens, UniProt P28324-2 1-405); details: protein: recombinant; tags: N-terminal GST; dsDNA, one strand shown
T3 sequence: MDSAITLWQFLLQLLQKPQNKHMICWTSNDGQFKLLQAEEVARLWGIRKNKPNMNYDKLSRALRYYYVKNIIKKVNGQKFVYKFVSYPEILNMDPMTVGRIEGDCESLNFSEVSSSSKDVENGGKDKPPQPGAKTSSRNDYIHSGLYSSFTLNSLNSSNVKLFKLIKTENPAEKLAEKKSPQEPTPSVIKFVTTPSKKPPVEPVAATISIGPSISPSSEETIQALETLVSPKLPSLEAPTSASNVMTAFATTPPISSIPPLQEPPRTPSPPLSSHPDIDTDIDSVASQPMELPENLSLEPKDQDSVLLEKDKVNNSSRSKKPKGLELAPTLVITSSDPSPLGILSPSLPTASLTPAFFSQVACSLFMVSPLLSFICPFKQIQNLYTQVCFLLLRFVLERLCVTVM
In short: as §1

ETV2 = molecular target: T4, ETV2 (Homo sapiens, UniProt O00321 1-342); details: protein: recombinant; tags: N-terminal GST; dsDNA, one strand shown
T4 sequence: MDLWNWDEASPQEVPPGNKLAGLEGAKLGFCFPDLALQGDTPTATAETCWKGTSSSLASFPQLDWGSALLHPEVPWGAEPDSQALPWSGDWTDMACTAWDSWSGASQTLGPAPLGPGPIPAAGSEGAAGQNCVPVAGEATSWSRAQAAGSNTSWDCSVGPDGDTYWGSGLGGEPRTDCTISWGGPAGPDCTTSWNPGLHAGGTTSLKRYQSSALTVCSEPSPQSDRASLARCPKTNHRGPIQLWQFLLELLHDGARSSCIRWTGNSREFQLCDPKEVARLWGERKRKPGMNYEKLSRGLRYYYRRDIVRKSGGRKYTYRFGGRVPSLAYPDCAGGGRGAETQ
In short: as §1

ELF3 = molecular target: T5, ELF3 (Homo sapiens, UniProt P78545 1-371); details: protein: recombinant; tags: N-terminal GST; dsDNA, one strand shown
T5 sequence: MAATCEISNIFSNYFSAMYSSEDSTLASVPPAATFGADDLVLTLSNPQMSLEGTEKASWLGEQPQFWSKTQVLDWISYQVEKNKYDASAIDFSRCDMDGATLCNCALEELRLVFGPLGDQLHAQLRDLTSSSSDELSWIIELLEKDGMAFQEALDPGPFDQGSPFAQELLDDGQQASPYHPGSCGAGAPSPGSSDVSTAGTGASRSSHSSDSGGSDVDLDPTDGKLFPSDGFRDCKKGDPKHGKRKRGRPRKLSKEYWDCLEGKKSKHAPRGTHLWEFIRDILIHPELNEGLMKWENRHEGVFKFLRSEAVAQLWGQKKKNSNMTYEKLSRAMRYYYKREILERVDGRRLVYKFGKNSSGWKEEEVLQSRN
In short: as §1

CRX = CRX (Homo sapiens, UniProt O43186 1-299); details: protein: recombinant; tags: N-terminal GST; dsDNA, one strand shown
CRX, sequence (O43186 whole entry): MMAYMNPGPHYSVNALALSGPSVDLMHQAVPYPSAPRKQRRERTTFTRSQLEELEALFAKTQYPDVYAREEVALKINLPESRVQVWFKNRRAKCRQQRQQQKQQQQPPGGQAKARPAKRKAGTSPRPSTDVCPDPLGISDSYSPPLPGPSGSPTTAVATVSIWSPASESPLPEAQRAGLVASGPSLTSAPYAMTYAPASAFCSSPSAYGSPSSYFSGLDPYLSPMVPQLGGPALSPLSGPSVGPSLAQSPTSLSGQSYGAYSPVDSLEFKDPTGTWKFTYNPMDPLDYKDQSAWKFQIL
In short: as §1

ETV1 = ETV1 (Homo sapiens, UniProt P50549 1-477); details: protein: recombinant; tags: N-terminal GST; dsDNA, one strand shown
ETV1, sequence (P50549 whole entry): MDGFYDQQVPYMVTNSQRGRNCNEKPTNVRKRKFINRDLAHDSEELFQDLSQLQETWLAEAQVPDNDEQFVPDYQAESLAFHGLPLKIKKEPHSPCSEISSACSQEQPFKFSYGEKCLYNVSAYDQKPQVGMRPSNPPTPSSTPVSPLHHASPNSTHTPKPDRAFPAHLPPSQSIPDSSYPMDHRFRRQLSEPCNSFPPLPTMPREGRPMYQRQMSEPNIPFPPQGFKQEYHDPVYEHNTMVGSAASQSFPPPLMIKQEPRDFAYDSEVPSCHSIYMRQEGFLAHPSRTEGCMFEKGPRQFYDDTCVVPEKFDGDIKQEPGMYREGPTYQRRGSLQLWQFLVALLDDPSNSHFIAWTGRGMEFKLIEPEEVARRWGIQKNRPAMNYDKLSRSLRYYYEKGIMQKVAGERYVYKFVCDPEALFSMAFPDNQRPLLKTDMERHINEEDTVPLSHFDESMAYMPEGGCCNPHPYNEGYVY
In short: as §1

Sequence	binding signal (FEV)	binding signal (ETV5)	binding signal (HSF1)	binding signal (SPIC)	binding signal (ELF4)	binding signal (ELK4)	binding signal (ETV2)	binding signal (ELF3)	binding signal (CRX)	binding signal (ETV1)
ATCTCA	1.16 fold enrichment (6-mer frequency, TF over GST control)	1.18 fold enrichment (6-mer frequency, TF over GST control)	1.19 fold enrichment (6-mer frequency, TF over GST control)	1.14 fold enrichment (6-mer frequency, TF over GST control)	1.18 fold enrichment (6-mer frequency, TF over GST control)	1.14 fold enrichment (6-mer frequency, TF over GST control)	1.23 fold enrichment (6-mer frequency, TF over GST control)	1.22 fold enrichment (6-mer frequency, TF over GST control)	1.51 fold enrichment (6-mer frequency, TF over GST control)	1.16 fold enrichment (6-mer frequency, TF over GST control)
TACCTG	1.11 fold enrichment (6-mer frequency, TF over GST control)	1.19 fold enrichment (6-mer frequency, TF over GST control)	1.04 fold enrichment (6-mer frequency, TF over GST control)	1.04 fold enrichment (6-mer frequency, TF over GST control)	1.14 fold enrichment (6-mer frequency, TF over GST control)	1.07 fold enrichment (6-mer frequency, TF over GST control)	1.14 fold enrichment (6-mer frequency, TF over GST control)	1.15 fold enrichment (6-mer frequency, TF over GST control)	1.11 fold enrichment (6-mer frequency, TF over GST control)	1.27 fold enrichment (6-mer frequency, TF over GST control)
CCGAGC	1.18 fold enrichment (6-mer frequency, TF over GST control)	1.14 fold enrichment (6-mer frequency, TF over GST control)	1.13 fold enrichment (6-mer frequency, TF over GST control)	1.26 fold enrichment (6-mer frequency, TF over GST control)	1.09 fold enrichment (6-mer frequency, TF over GST control)	1.09 fold enrichment (6-mer frequency, TF over GST control)	1.35 fold enrichment (6-mer frequency, TF over GST control)	1.23 fold enrichment (6-mer frequency, TF over GST control)	1.01 fold enrichment (6-mer frequency, TF over GST control)	1.02 fold enrichment (6-mer frequency, TF over GST control)
CCGTAA	1.07 fold enrichment (6-mer frequency, TF over GST control)	1.06 fold enrichment (6-mer frequency, TF over GST control)	1.09 fold enrichment (6-mer frequency, TF over GST control)	1.03 fold enrichment (6-mer frequency, TF over GST control)	1.14 fold enrichment (6-mer frequency, TF over GST control)	1.15 fold enrichment (6-mer frequency, TF over GST control)	1.2 fold enrichment (6-mer frequency, TF over GST control)	1.1 fold enrichment (6-mer frequency, TF over GST control)	1.27 fold enrichment (6-mer frequency, TF over GST control)	1.05 fold enrichment (6-mer frequency, TF over GST control)
TCATCA	1.12 fold enrichment (6-mer frequency, TF over GST control)	1.09 fold enrichment (6-mer frequency, TF over GST control)	1.06 fold enrichment (6-mer frequency, TF over GST control)	1.16 fold enrichment (6-mer frequency, TF over GST control)	1.18 fold enrichment (6-mer frequency, TF over GST control)	1.26 fold enrichment (6-mer frequency, TF over GST control)	1.07 fold enrichment (6-mer frequency, TF over GST control)	1.07 fold enrichment (6-mer frequency, TF over GST control)	1.07 fold enrichment (6-mer frequency, TF over GST control)	1.06 fold enrichment (6-mer frequency, TF over GST control)
TACTCG	1.23 fold enrichment (6-mer frequency, TF over GST control)	1.28 fold enrichment (6-mer frequency, TF over GST control)	1.72 fold enrichment (6-mer frequency, TF over GST control)	1.25 fold enrichment (6-mer frequency, TF over GST control)	1.22 fold enrichment (6-mer frequency, TF over GST control)	1.3 fold enrichment (6-mer frequency, TF over GST control)	1.19 fold enrichment (6-mer frequency, TF over GST control)	1.29 fold enrichment (6-mer frequency, TF over GST control)	1.38 fold enrichment (6-mer frequency, TF over GST control)	1.26 fold enrichment (6-mer frequency, TF over GST control)
TGCACT	1.51 fold enrichment (6-mer frequency, TF over GST control)	1.37 fold enrichment (6-mer frequency, TF over GST control)	1.02 fold enrichment (6-mer frequency, TF over GST control)	1.33 fold enrichment (6-mer frequency, TF over GST control)	1.33 fold enrichment (6-mer frequency, TF over GST control)	1.31 fold enrichment (6-mer frequency, TF over GST control)	1.46 fold enrichment (6-mer frequency, TF over GST control)	1.55 fold enrichment (6-mer frequency, TF over GST control)	1.06 fold enrichment (6-mer frequency, TF over GST control)	1.33 fold enrichment (6-mer frequency, TF over GST control)
